Screening results deposited in PubChem BioAssay by University of Kansas High Throughput Screening Laboratory.
mHTT CaM bind: inhibitors of human mutant huntingtin-calmodulin interaction | AlphaScreen His-mHTT/GST-CaM binding, luminescence | AID 1671202 | inhibition, % at 15 µM | hit rate 3.6% among 190,000;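 also: 0% = both proteins with DMSO and 100% = one protein alone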
Pf apPOL inh: Pf-apPOL DNA polymerase inhibition; Recombinant Pf-apPOL, molecular beacon fluorescence, 1.5 h; inhibition, % at 10 µM; hit rate 0.25% among 210,000
An asterisk follows results filed as active; i = inactive; nt = not tested or not shown; + = active, no number; ! = not active in a repeat. Only some compounds are listed: those with a hit (about 3.5% of all), similar ones and a draw of the others. Rule as the data show it: active = inhibition above about 50%; inactive = the rest.

SMILES	mHTT CaM bind	Pf apPOL inh
CCOc1cccc2c1NC(c1ccc(C(=O)O)cc1)C1CC=CC21 (stereo unspecified)	63*	-6
CCc1ccccc1NC(=O)c1ccc(-c2nc3cccnc3n(C)c2=O)cc1	0	-1
CN(C)c1ccc(C2NC(=O)c3c(sc4c3CCCC4)N2)cc1 (stereo unspecified)	26	12
COc1ccc(NC(=O)N2CCc3cn(CC(C)C)c4cccc(c34)C2)cc1	9	1
O=C1NC(/C=C/c2ccccc2)Nc2sc3c(c21)CCCC3 (stereo unspecified)	66*	-5
CCC(CC)N1CCN(C(=O)c2ccc3[nH]c4c(c3c2)CN(C(C)=O)CC4)CC1	38	-5
Cn1cnc([N+](=O)[O-])c1N1CCN(c2ccc(C(F)(F)F)cn2)CC1	nt	-50
COc1ccc(OC)c(NC(=O)c2ccc(C)cc2)c1	1	-9
NS(=O)(=O)c1ccc(Nc2nc(-c3ccc(Cl)c(Cl)c3)cs2)cc1	100*	1
COc1cc(CN2CCN(c3cc(C)ccc3C)CC2)cc(I)c1O	85*	-3
CCCN1CCCc2cc(CCNC(=O)COCC)ccc21	59*	-5
Cc1ccc(COCc2nn(C)c3c2CN(S(=O)(=O)Cc2ccccc2F)CC3)cc1	-1	-5
Cc1nc2c(C(=O)NCc3ccc(F)cc3)cnn2c(C)c1Cc1ccc(F)cc1	51*	-8
CCC(=O)NCc1nc2c(n1C)CN(S(=O)(=O)c1cc(F)ccc1F)CC2	4	-2
Cc1ccc(-c2c(C#N)c(N)n3c(nc4ccccc43)c2C#N)cc1	-3	10
Cn1c(C2CCN(C(=O)Cc3ccccc3Cl)C2)nc2cccnc21 (stereo unspecified)	-3	-6
CC(NC(=O)C(=O)NCC1CCCO1)c1ccccc1 (stereo unspecified)	-12	-10
COc1ccc(CNC(=O)c2ccnc(N3CCNC(c4ccccc4)C3)c2)c(OC)c1 (stereo unspecified)	47	-1
N#CC1=C(N)OC2=C(C(=O)CC(c3ccccc3)C2)C1c1cccc(F)c1 (stereo unspecified)	10	-7
Cn1ccc(C(=O)N2CCN(c3nc4ccc(OC(F)(F)F)cc4s3)CC2)n1	-8	-41
COc1ccc(C=Nc2ccc(O)cc2)c(OC)c1	71*	-7
NC(=O)CSc1nnc(COc2ccc(Cl)cc2Cl)o1	-1	-17
O=C(CCC(=O)N1CC2CCCN2c2ccccc21)NCCN1CCCCCC1 (stereo unspecified)	41	-5
COCCn1cc2c3c(cccc31)CN(C(=O)c1ccccn1)CC2	24	-6
COc1ccccc1-c1nc(C2CCCN(C(=O)c3cc(F)ccc3Cl)C2)no1 (stereo unspecified)	9	-6
SMILES	mHTT CaM bind	Pf apPOL inh
COc1cc(-c2ccc(NC(=O)c3ccco3)c(OC)c2)ccc1NC(=O)c1ccco1	-4	0
Cn1nc(COc2cccc(F)c2)c2c1CCN(C(=O)Nc1cccc(Cl)c1)C2	14	-3
Cn1c(N2CCC(C(=O)N3CCN(c4ccc(Cl)cc4)CC3)CC2)cc(=O)n(C)c1=O	50	-1
CN(C)c1ccc(C(=O)Nc2ccc(O)c3c(=O)cc(-c4ccccc4Cl)oc23)cc1	54*	2
COc1cccc(C(C)NC(=O)c2cc3ccccn3c2)c1 (stereo unspecified)	68*	-3
Fc1cccc2c1N[C@@H](c1c3ccccc3cc3ccccc13)[C@H]1CC=C[C@@H]21	-6	nt
CC1c2cccn2-c2sc3c(c2CN1C(=O)NC1CCCC1)CCCC3 (stereo unspecified)	19	-3
COc1cccc(C2=CC(c3ccc(F)c(Br)c3)n3nnnc3N2)c1 (stereo unspecified)	-8	-7
Cc1cccc(OCC(=O)Nc2ccc(Nc3ccccc3)cc2)c1	74*	1
COc1cc(O)c(CN(C)C)c2oc(-c3ccccc3)cc(=O)c12	1	-3
CCCC12CN(S(=O)(=O)c3ccccc3)CC(C)(CN(S(=O)(=O)c3ccccc3)C1)C2=O	7	5
Cc1ccc(C)c(NC(=O)N2CCC3(CC2)Nc2cc(F)ccc2-n2cccc23)c1	31	-6
COc1ccc(/C=C2\CCCC3=C2OC(N)=C(C#N)C3c2ccc(OC)c(OC)c2)cc1OC (stereo unspecified)	38	-2
O=C(c1nn2c(c1Cl)NC(c1ccccc1)CC2C(F)(F)F)N1CCCCC1 (stereo unspecified)	14	-1
COc1ccc(-c2[nH]n(-c3nc4ccccc4s3)c(=O)c2C=NCc2ccccn2)cc1	84*	-6
COc1ccc(C=C2Oc3cc(OS(C)(=O)=O)ccc3C2=O)c(OC)c1	-30	-5
COc1ccc(S(=O)(=O)Nc2ccc3c(c2)OCO3)cc1Br	24	nt
CCC(CC)C(=O)Nc1cc(OC)c(Cl)cc1OC	-8	-6
O=C1/C(=C/c2ccc(Br)o2)CC/C1=C\c1ccc(Br)o1	96*	-4
COCCCNC(=O)c1cnn2c(C(F)(F)F)cc(-c3ccccc3)nc12	5	-6
COc1ccc(CNc2nc(-c3ccccc3OC)cc(C(F)(F)F)n2)cc1	-102	-4
COc1ccc(OCc2ccccc2)c(C=O)c1	-29	-35
Cc1cccn2c(=O)c3cc(S(=O)(=O)c4ccccc4)c(=N)n(C4CCCCC4)c3nc12	7	-2
O=C1/C(=C/c2ccccc2F)Sc2ccccc21	58*	-5
N#Cc1sc2nc3c(c(C4CC=CCC4)c2c1N)CCC3 (stereo unspecified)	-4	2
SMILES	mHTT CaM bind	Pf apPOL inh
CCc1ccc(C2=Cc3ccccc3C(CC(=O)C3CC3)N2c2ccc(-c3cncnc3)cc2)cc1 (stereo unspecified)	100*	-2
Cc1[nH]c(C(=O)N2CCC(CC(=O)NCc3ccc4c(c3)OCO4)CC2)c(C)c1C	23	-5
CCc1noc(-c2cccnc2N2CCCN(C(=O)c3ccccc3OC)CC2)n1	3	-1
Cc1ccc(N2CCN(C(=O)c3cc(C)n4nccc4n3)CC2)cc1	-3	-2
COC(=O)c1sccc1-n1cc(C#N)c(=O)n(Cc2ccccc2)c1=O	nt	-18
O=C(c1ccccc1)N1CCCC2(CC(c3cccc(Cl)c3)=CO2)C1 (stereo unspecified)	96*	-5
CCOCC(=O)N1CCc2c(c(-c3nc(-c4ccc(F)cc4)no3)nn2C)C1	20	-1
COc1cc(OC)cc(C2=NC3(CCCC3)N(C(=O)c3cc(OC)c(OC)c(OC)c3)C2=S)c1	52*	-5
O=C(/C=C/c1ccc(-c2ccc(F)cc2)o1)c1cccs1	91*	-1
O=S1(=O)C[C@@H](N2CC[C@@H](O)C2)[C@H](COCc2ccccc2)N1	-8	0
CCCn1c(C(=O)NCC2CCCO2)cc2sc(Br)cc21 (stereo unspecified)	60*	-4
COc1cccc(C2=NC(C)(C(C)C)NC(c3ccccc3O)C2)c1 (stereo unspecified)	70*	-1
CCOc1ccc(C2CC(c3ccccc3)Nc3ncnn32)cc1 (stereo unspecified)	0	1
CN(Cc1ccccc1)C(=O)c1cc2sccc2n1CC1CC1	-9	-6
CC1=C(C(=O)Nc2ccccc2)C(c2ccc(OCc3ccccc3)cc2)n2nnnc2N1 (stereo unspecified)	62*	-5
O=c1[nH]c2c(s1)C(c1ccc(O)cc1)C1C3CCC(C3)C1S2 (stereo unspecified)	63*	-5
O=C1NC(=Nc2ccccc2Cl)S/C1=C/c1cccc(C(=O)O)c1	4	-7
O=C(c1cc(Cl)cc(Cl)c1)N1CCC(=O)N([C@H](COCc2ccccc2)Cc2ccccc2)CC1	92*	-3
c1ccc2[nH]c(CSc3nc4ccccc4o3)nc2c1	1	1
O=C(O)c1ccc(NC2=CC(=NS(=O)(=O)c3ccc(Cl)cc3)c3ccccc3C2=O)cc1	82*	5
C=C1CCN([C@@H](C)C(=O)OCc2ccc(C)cc2)S(=O)(=O)c2ccccc21	-36	2
